Vaccinia Venus = vaccinia inhibition (Venus reporter) | 330,000 compounds, 0.46% hits | AID 720580 | Potency, µM (top dose mostly 36.5 µM), actives largely listed as inhibitors | Vaccinia virus Venus reporter expression, fluorescence; calls by dose curve; tested in A549 cells; note: nearly all actives have a fitted effect of over 30% in size
FMDV inh = antivirals against foot and mouth disease virus; FMDV antiviral cell-based qHTS; Potency, µM (highest dose often 57.9 µM), actives largely listed as inhibitors; 410,000 compounds, 1.2% hits; calls by dose curve; tested in HEK293T cells; note: read-out not given here; nearly all actives have a fitted effect of over 45% in size
Lassa entry inh = Lassa virus entry inhibition; Lassa virus pseudotype entry inhibition, cell reporter; Potency, µM (series often up to 37.9 µM), hits mostly inhibitors; 300,000 compounds, 1.2% hits; calls by dose curve; tested in HEK293 cells; note: nearly all actives have a fitted effect of over 50% in size
Vaccinia mCherry = vaccinia inhibition (mCherry reporter); Vaccinia virus mCherry reporter infection, fluorescence; Potency, µM (highest dose often 36.5 µM), most hits filed as inhibitors; 310,000 compounds, 0.63% hits; AID 720579; calls by dose curve; tested in A549 cells; note: nearly all actives have a fitted effect of over 35% in size
HCMV inh = inhibitors of human cytomegalovirus; HFF cells, HCMV-luciferase reporter, 72 h; stronger effect = lower value; activity change, negative = inhibition, % at 57.5 µM; 410,000 compounds, 4.5% hits; in the data active = activity change below about -60%; inconclusive = no clear call, values can overlap the other calls; inactive = above about -39%
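Screen run at 2 compound doses on HFFs infected with reporter HCMV, MOI 1 PFU/cell. Luciferase activity from cell lysates at 72 h post infection gave inhibition relative to buffer-only and Salinomycin wells.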
Marburg entry inh = Marburg virus entry inhibition; Marburg virus pseudotyped entry inhibition, cell reporter; Potency, µM (doses to about 37.8 µM), actives largely listed as inhibitors; 300,000 compounds, 1.8% hits; AID 540276; calls by dose curve; tested in HEK293 cells
Numbers stand for hits; 0 = inactive; ? = inconclusive; - = no result shown. Most compounds without a hit are left out; they make up all but 6.5% or so of the library.

SMILES	Vaccinia Venus	FMDV inh	Lassa entry inh	Vaccinia mCherry	HCMV inh	Marburg entry inh
COc1ccc(C2c3ccc4ccccc4c3Oc3ncn(CCO)c(=N)c32)cc1OC (stereo not given)	?	0	-	0	-	0
O=C1[C@H]2[C@H]3[C@H](O)[C@H](O)C/C(=N\OC[C@@H](O)COCc4ccco4)[C@H]3CC[C@H]2C(=O)N1C1CCCCC1	-	-	-	-	-	0
COc1ccc2c(c1)C(=NNc1ccc(C(=O)O)cc1)c1cc(OC)ccc1-2	?	0	-	?	0	-
CCN1C(=NCCc2ccccn2)NC(c2cccc(C(F)(F)F)c2)C(C(=O)OC)=C1C (stereo not given)	-	-	?	-	-	0
C/C(=N/Nc1ccnc2cc(Cl)ccc12)c1ccc(N)cc1	?	0	-	8.9µM	0	-
CC(C)c1c(C(=O)N2CCCCC2c2cccnc2)cnn1-c1nccc(-c2cccs2)n1 (stereo not given)	0	0	-	?	-	-
COc1ccc(NC(=O)CN(C)C(=O)/C=C/c2ccc(S(=O)(=O)N3CCCCCC3)cc2)cc1	0	0	0	0	-77	?
CCCCNC(=O)c1nc2cc(C)c(C)cc2nc1-c1ccc2c(c1)OCO2	-	-	-	-	0	-
CSc1ccc(/C=C/C(=O)c2c(O)cc(C)oc2=O)cc1	0	0	0	0	-80.1	0
O=C(Nc1nc2ccc(F)cc2s1)c1nc(S(=O)(=O)Cc2ccccc2F)ncc1Cl	0	?	?	0	-109.3	?
CCCn1c(CC)nc([N+](=O)[O-])c1Sc1ccc(C)cc1	-	?	0	-	0	0
O=C(O)c1cnn(-c2nc(-c3cccc([N+](=O)[O-])c3)cs2)c1C(F)(F)F	-	0	-	-	-94	-
COc1ccc(OC)c(CCNC(=O)C(C)n2c(C)c3cnn(-c4ccccc4)c(=O)c3c2C)c1 (stereo not given)	0	0	0	0	0	0
CCN(CC(=O)Nc1ccc(OC)cc1)CC(=O)Nc1ccc(Cl)cc1F	0	0	0	0	0	0
O=C(c1ccncc1)N1CC(=O)N2[C@H](CO)[C@H](c3ccc(Br)cc3)[C@@H]2C1	-	-	-	-	0	-
CCOC(=O)C1(C)C=C(Nc2cccc(C(=O)O)c2)C(=O)N1c1cccc(C(=O)O)c1 (stereo not given)	0	0	0	0	0	0
CCC(=O)N1CCc2cc(Br)cc(S(=O)(=O)CCC(=O)N3CCN(c4ccc(OC)cc4)CC3)c21	0	0	0	0	0	0
O=[N+]([O-])c1ccc2cccnc2c1	0	0	-	0	0	-
Cc1cc(C)cc(NC(=O)Cn2cc3c(n2)CCCCC3)c1	-	-	-	-	-	0
COCCNC(=O)Cn1c(=O)n(CCCC(=O)NCc2ccc3c(c2)OCO3)c(=O)c2sccc21	0	0	4.47µM	0	0	?
Cc1cc(C(=O)CSc2nncs2)c(C)n1Cc1ccco1	0	0	4.5µM	0	0	6.3µM
Cc1ccc(NC(=O)c2cc(CC(C)C)nc3ccccc23)cc1	0	0	0	0	-70	?
OCCCn1c(-c2ccc(F)cc2)csc1=Nc1ccc(F)cc1	0	0	0	0	0	?
Cc1ccc(S(=O)(=O)CCSc2nccn2C)cc1	0	0	0	0	0	0
CC1Cc2cc(S(=O)(=O)N3CCN(c4ccc(Cl)cc4)CC3)ccc2N1C(=O)C1CC1 (stereo not given)	0	?	?	0	0	?
SMILES	Vaccinia Venus	FMDV inh	Lassa entry inh	Vaccinia mCherry	HCMV inh	Marburg entry inh
CC1(C)CC(=O)c2c(oc3ccc(NS(=O)(=O)c4cccc5cccnc45)cc23)C1	0	11µM	?	?	?	?
CC1=NN(c2ccccc2)C(=O)C1=Cc1ccccc1	0	0	-	0	0	-
CN(C)c1ccc(/C=C/c2ccc3c4ccccc4ccc3[n+]2-c2ccccc2)cc1	0	13µM	11µM	0	-99	?
CN(C)CCCN1C(=O)C(O)=C(C(=O)c2cc3ccccc3o2)[C@@H]1c1ccccc1	-	-	-	-	-	0
O=C(CSc1ncc2c(n1)-c1ccccc1N(Cc1ccc(Cl)cc1)S2(=O)=O)c1ccccc1	0	0	0	0	0	-
Cn1cc(S(=O)(=O)N2CCCCC2)cc1C(=O)Nc1cccc(C#N)c1	0	0	0	0	0	-
CC(C)Oc1ccc(CN2CCC(n3nccc3NC(=O)C3CC3)CC2)cc1	0	0	0	0	-70	0
O=C(/C=C/Nc1ccc(Br)cc1F)c1ccccc1	0	?	1.6µM	0	0	1.3µM
Cc1ccc(N(CC(=O)NC2CCCC2)C(=O)c2nsc(Cl)c2Cl)cc1	0	0	0	0	-75	0
CN1C(=O)c2ccccc2Sc2ccc(NC(=O)N3CCN(c4ccccc4F)CC3)cc21	0	?	0	0	0	0
COc1ccccc1CNC(=S)NC1CCCCC1	0	0	8.9µM	0	-74	?
N#Cc1sc(NCc2ccccc2)nc1Cl	0	0	?	0	0	?

Assay outcomes (PubChem BioAssay)
